An excerpt weighted towards active compounds, which were near 8.7% of everything screened.
JMJD2A Tudor = qHTS Assay for Inhibitors of JMJD2A-Tudor Domain | Lysine-specific demethylase 4A (Homo sapiens), O75164 | AlphaScreen JMJD2A-Tudor / H3K4me3 peptide binding | Potency, µM (titrated, usually from 114 µM), for the others: at the highest dose activity change, negative = inhibition, most hits filed as inhibitors | actives 4.4% (n = 390,000) | AID 504339, 2011; further: on the % scale 0 is the no-effect control and ±100 the full control effect; nearly all actives have a fitted effect of over 50% in size
G9a block = qHTS Assay for Inhibitors of Histone Lysine Methyltransferase G9a. Histone-lysine N-methyltransferase EHMT2 (Homo sapiens), Q96KQ7. Potency, µM (titrated, usually from 102 µM), for the others: top-dose activity, negative = inhibition, hits mostly inhibitors. G9a H3K9 monomethylation, AlphaScreen, 2 h. actives 8.8% (n = 350,000); further: on the % scale 0 is the no-effect control and ±100 the full control effect; nearly all actives have a fitted effect of over 75% in size
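Using a bead-based AlphaScreen, monomethylated H3K9 product from 2 h room-temperature reactions (G9a 20 nM, peptide 500 nM, SAM 20 uM) was detected with 0.5 ug/mL rabbit anti-H3K9me1 antibody.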
ALOX12 inh = Primary qHTS assay for inhibitors of human arachidonate 12S-lipoxygenase (ALOX12): Round 2. Polyunsaturated fatty acid lipoxygenase ALOX12 (Homo sapiens), P18054. purified 12hLO, xylenol orange hydroperoxide absorbance. Potency, µM (highest dose often 108 µM), inactives show at the top dose activity change, negative = inhibition, usual class: inhibitors. actives 1.1% (n = 580,000). AID 1671190, 2021; further: on the % scale 0 is the no-effect control and ±100 the full control effect
Target sequence (P18054 whole entry, looked up): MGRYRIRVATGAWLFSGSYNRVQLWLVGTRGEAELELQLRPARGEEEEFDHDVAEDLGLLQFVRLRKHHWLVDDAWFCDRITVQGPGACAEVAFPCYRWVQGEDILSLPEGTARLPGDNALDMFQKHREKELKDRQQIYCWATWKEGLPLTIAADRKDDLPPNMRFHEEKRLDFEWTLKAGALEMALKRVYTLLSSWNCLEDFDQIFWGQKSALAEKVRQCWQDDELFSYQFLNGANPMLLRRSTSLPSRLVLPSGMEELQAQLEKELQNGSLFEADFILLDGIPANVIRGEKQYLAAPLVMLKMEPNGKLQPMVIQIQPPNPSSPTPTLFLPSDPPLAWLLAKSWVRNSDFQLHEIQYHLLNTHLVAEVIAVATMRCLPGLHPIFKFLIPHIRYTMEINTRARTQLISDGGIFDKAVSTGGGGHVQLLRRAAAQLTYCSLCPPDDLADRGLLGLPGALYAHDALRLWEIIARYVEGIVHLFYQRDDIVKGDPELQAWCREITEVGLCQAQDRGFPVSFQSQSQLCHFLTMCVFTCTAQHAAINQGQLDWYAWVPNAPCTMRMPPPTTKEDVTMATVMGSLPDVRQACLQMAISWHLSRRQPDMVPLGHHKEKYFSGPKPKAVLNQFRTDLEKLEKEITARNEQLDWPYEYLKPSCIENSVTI
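Hydroperoxide product was detected by ferrous iron/xylenol orange as the 573 to 405 nm absorbance ratio. Arachidonic acid at 40 uM (final) was turned over for 30 min at room temperature by 150 nM human 12hLO, pH 7.0 Hepes buffer, after 15 min compound preincubation.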
Sfp PPTase inh = qHTS Assay for Inhibitors of Bacillus subtilis Sfp phosphopantetheinyl transferase (PPTase); AID 1490, 2009; actives 3.5% (n = 310,000); Potency, µM, inactives show largest response in the series, negative = inhibition, usual class: inhibitors; Biochemical Sfp PPTase activity, qHTS;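 further: the enzyme is Sfp with the accession as filed and its product quenches rhodamine fluorescence; 0% = enzyme reaction without inhibitor and -100% = no enzyme wells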
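Fluorescence-quenching assay: 15 nM Sfp-PPTase preincubated 15 min at room temperature with compound, then 5 uM rhodamine-CoA and 12.5 uM BHQ-2-labelled YbbR peptide added. Fluorescence (ex 525/em 598 nm) read at start and after 30 min; difference gives rate.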
HP1b chromo inh = HTS for Inhibitors of HP1-beta Chromodomain Interactions with Methylated Histone Tails | Chromobox protein homolog 1 (Homo sapiens), P83916 | actives 0.56% (n = 390,000) | AID 540317, 2011 | Potency, µM (highest dose often 114 µM), inactives show at the highest dose activity change, negative = inhibition, usual class: inhibitors | AlphaScreen HP1-beta / biotin-H3K9me3 peptide binding; further: nearly all actives have a fitted effect of over 70% in size
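Compound inhibition of the preformed complex between 50 nM HP1-beta and 50 nM biotinylated H3K9me3 peptide was read by AlphaScreen. Buffer was PBS pH 7.4 with 0.01% Tween-20. Incubations ran 30 min at room temperature, with 10 ug/mL donor/acceptor beads.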
BAZ2B inh = qHTS Assay for Inhibitors of BAZ2B; Bromodomain adjacent to zinc finger domain protein 2B (Homo sapiens), Q9UIF8; actives 4.4% (n = 360,000); Potency, µM (titrated, usually from 114 µM), for the others: at the highest dose activity change, negative = inhibition, actives largely listed as inhibitors; AlphaScreen BAZ2B-H3K14Ac peptide displacement; AID 504333, 2011; further: on the % scale 0 is the no-effect control and ±100 the full control effect; nearly all actives have a fitted effect of over 60% in size
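Compounds, titrated to a top concentration of 110 uM, were incubated 30 min at room temperature with preformed BAZ2B/acetyl-K14 H3 peptide complex (50 nM each). Proximity signal was measured by AlphaScreen after 20 min with beads.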
The depositor's hits bear a star; i = inactive; ? = inconclusive; . = no result given; [ ] = remark or other dose. The call rests on the fitted dose curve; in most records, active means well fitted curve in the direction sought with a large enough effect; inconclusive means small, poorly fitted or top-dose-only effect, or another doubt; inactive means no such curve, though single readings can be large; an effect the other way counts as inactive or inconclusive. Potency means the concentration at half of the fitted maximal effect.

SMILES	JMJD2A Tudor	G9a block	ALOX12 inh	Sfp PPTase inh	HP1b chromo inh	BAZ2B inh
Cc1cc(N2C(=O)C(O)=C(C(=O)c3ccc(C)o3)C2c2cccs2)no1 (stereo unspecified)	-27.9%	?	?	-17.0%	1.9%	-14.8%
Cc1cccc(C2N3CC4(C)CN2CC(C)(C3)C4=O)c1 (stereo unspecified)	.	.	-2.7%	.	.	.
c1ccc(-c2csc3ncnc(N4CCN(Cc5ccc6c(c5)OCO6)CC4)c23)cc1	?	10.8%[2.33 µM]	0.0%	-15.4%	17.0%	?
COc1cc(/C=C(\C#N)c2nc3ccc(C)cc3[nH]2)c([N+](=O)[O-])cc1OC	-14.7%	.	-1.5%	-61.6%	2.1%	-12.8%
CC(C)C(=O)N1CCC(Cc2nc(C3CCOCC3)no2)CC1	.	.	24.9%	.	.	.
CCN(CCCNC(=O)CCn1c(=O)[nH]c2ccccc2c1=O)c1cccc(C)c1	-11.5%[57.1 µM]	10µM*	?	15.3%	29.4%	-23.4%
COc1cccc(NC(=O)COc2coc(CN3CCSCC3)cc2=O)c1	.	.	6.1%	.	.	.
CC1CCCN(C(=O)CSc2nnc(-c3cccs3)n2N)C1 (stereo unspecified)	.	.	-5.1%	.	.	.
O=C(OC1CCCCC1)c1ccc2c(c1)C1C=CCC1C(C(=O)O)N2 (stereo unspecified)	.	?	.	-17.9%	.	7.08µM*
CC1(c2ccccc2)NC(=O)N(CC(=O)Nc2nc(-c3ccccn3)cs2)C1=O (stereo unspecified)	44.7µM*	-43.0%[2.33 µM]	-16.7%	.	-10.4%	50.1µM*
Cc1ccc(C(=O)/C=C/c2ccc(-c3cccc(Cl)c3Cl)o2)cc1	.	.	14.1µM*	.	.	.
CC(=O)N1CCN(c2ccc(N)cc2)CC1	-14.1%	-13.2%[2.33 µM]	-7.6%	.	17.6%	?
CC(Nc1ccc(S(=O)(=O)N2CCN(C)CC2)cc1[N+](=O)[O-])c1ccccc1 (stereo unspecified)	?	39.8µM*	?	.	-27.6%	?
Cc1nc2cc(F)ccc2cc1C(=O)N(Cc1cccnc1)C1CC1	.	.	12.7%	.	.	.
COC(=O)Nc1nc2c(s1)CCCC2	-22.4%	21.4%[59 µM]	1.0%	-11.8%	22.6%	-1.0%
CCc1ccc(C(=O)N2C[C@@H](CO)[C@H](N(C)C)C2)cc1	.	.	9.1%	.	.	.
CSc1ccccc1NC(=O)c1ccc([N+](=O)[O-])cc1	-32.9%	31.6µM*	?	56.2µM*	?	?
CNc1ccc(/C=C/C(=O)c2cccc3ccccc23)cc1[N+](=O)[O-]	8.91µM*	10µM*	-24.1%	-0.1%	15.8µM*	7.08µM*
CC(C)=NNC(=O)CN1C(=O)NC2NC(=O)NC21 (stereo unspecified)	-5.9%	79.4µM*	-16.7%	-5.2%	16.0%	4.8%
CC(C)OC(=O)c1cc2c(ccn2C)n1CC(=O)N(Cc1ccccc1)c1ccccc1	17.8µM*	25.1µM*	?	-14.6%	?	25.1µM*
CC(/C=C/c1cccs1)=C\C(=O)O	-27.5%[57.1 µM]	-6.1%[59 µM]	0.0%	-17.0%	?	16.1%
Cc1cc(N2C(=O)C(O)=C(C(=O)c3cc4ccccc4o3)C2c2ccc([N+](=O)[O-])cc2)no1 (stereo unspecified)	-27.7%	44.7µM*	?	18.0%	5.5%	?
CC1(C)C[C@H](NCC2CCCCC2)[C@@]2(CCC(=O)N3CCCC3)CC[C@](C)(O)C[C@@H]12	.	.	-15.5%[176 µM]	.	.	.
Cc1ccccc1-n1c(SCC(=O)c2c(N)n(C3CC3)c(=O)[nH]c2=O)nnc1N1CCOCC1	-10.8%	10µM*	164.0%	.	20.5%	-1.8%
Cc1nn(-c2nnc(NCc3ccccc3)nn2)c(C)c1Br	50.1µM*	12.6µM*	?	-4.1%	?	35.5µM*
SMILES	JMJD2A Tudor	G9a block	ALOX12 inh	Sfp PPTase inh	HP1b chromo inh	BAZ2B inh
CCn1c(SCc2ccccc2)nc2c1c(=O)[nH]c(=O)n2C	10.0%	44.7µM*	8.8%	-6.2%	9.1%	9.7%
Cc1ccccc1CSc1nccn1-c1ccccc1	?	.	?	-25.9%	?	35.5µM*
COc1ccc(CNC(=O)CCC(=O)Nc2cccnc2)cc1	-2.8%	39.8µM*	19.8%	12.0%	41.6%	1.4%
O=C1/C(=C\c2ccc(O)c(O)c2)C(c2ccccc2)=NN1c1ccccc1	14.1µM*	3.98µM*	?	50.1µM*	?	8.91µM*
CCOc1ccc2nc(N/C(N)=N/C(=S)Nc3ccc(OC)cc3)nc(C)c2c1	-17.9%	1.3%[59 µM]	?	4.1%	32.5%	-36.4%
CCOC(=O)C(C)Sc1nc(-c2ccccc2Cl)cc(-c2ccccc2)c1C#N (stereo unspecified)	30.6%	13.5%[59 µM]	-5.9%	.	67.9%	9.9%
Cn1c(Cn2ccnc2)nnc1C1CCCN(C(=O)Nc2ccccc2F)C1 (stereo unspecified)	.	.	59.7%	.	.	.
CCc1ccccc1OCC(=O)c1ccc2c(c1)N(CC(=O)NCCCOC)C(=O)CO2	.	.	35.6%	.	.	.
COc1ccc(NCc2ccsc2)cc1	56.2µM*	35.5µM*	i	-7.9%	-19.1%	17.8µM*
Cc1ccc(Cn2c(C(C)Nc3nc(-c4ccc(Cl)cc4)cs3)nc3cc(C(=O)NCCCO)ccc32)cc1 (stereo unspecified)	79.4µM*	.	?	.	5.9%	.
Cc1cccc(NC(=S)N2CCN(S(=O)(=O)c3ccccc3)CC2)c1	-19.2%	?	0.0%	3.5%	29.8%	-22.9%
COc1ccc(CN2CCCC(C(=O)N3CCCC3)C2)c(OC)c1 (stereo unspecified)	0.891µM*	-2.1%	-37.8%	-18.8%	50.1µM*	50.1µM*
Cc1cccc(NC(=O)Nc2cccs2)c1C	-14.5%	1µM*	-24.8%	.	8.3%	-4.3%
Cc1cc(C(=O)N/N=C/c2ccc(-c3ccc([N+](=O)[O-])cc3Cl)o2)n[nH]1	?	50.1µM*	-21.4%	-20.2%	20.4%	79.4µM*
COc1cc(OC)cc(-c2c(Sc3ccccc3)c3cc(-c4cnc(OC)nc4)ccc3n2C)c1	.	.	3.2%	.	.	.
Cc1ccccc1NC(=S)/C(=C(\[O-])c1cc(C)n(Cc2ccccc2Cl)c1C)[n+]1ccccc1	35.5µM*	50.1µM*	?	-5.9%	?	39.8µM*
O=C(NNC(=O)c1cccs1)Nc1cccc(Cl)c1	-7.5%	16.5%[0.0925 µM]	0.0%	-4.0%	37.7%	11.9%
Cc1ccccc1-n1cc[nH]c1=S	10µM*	12.6µM*	?	-11.7%	15.7%	4.9%
COc1cc([N+](=O)[O-])cc(/C=C2/SC(=S)N(Cc3ccccc3)C2=O)c1O	17.8µM*	10µM*	15.8µM*	39.8µM*	?	14.1µM*

Bioassay records (PubChem)
